The list is not random: actives were taken first. Their share in the collection is about 15%.
Sm TGR inh: S. mansoni TGR enzyme inhibition | Q962Y6 | Potency, µM (titrated, usually from 114 µM), for the others: at the top dose activity change, negative = inhibition, hits mostly inhibitors | 360,000 tested, 3% active | purified TGR, DTNB reduction, TNB absorbance 405 nm; note: potency is the fitted concentration of half-maximal effect; % is set by controls: 0 for no effect and ±100 for the full control effect; nearly all actives have a fitted effect of over 60% in size
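Kinetic colorimetric format: TGR-catalysed, NADPH-driven DTNB reduction monitored via TNB absorbance. Enzyme dispensed at 20 nM; compound exposure 15 min at room temperature before reaction start.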
HCV inh: inhibitors of hepatitis C virus infection. AID 651820. Potency, µM (series often up to 41.8 µM), for the others: at the top dose activity change, negative = inhibition, usual class: inhibitors. Huh7.5.1 HCVcc-Cre infection, luciferase reporter, 44 h. 340,000 tested, 3.4% active; note: potency is the fitted concentration of half-maximal effect; % is set by controls: 0 for no effect and ±100 for the full control effect
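Whole-lifecycle infectious HCVcc-Cre system; cells 1,000/well, compound then virus (~0.5 moi) added 4 h after plating, 44 h culture. Luciferase read 15 sec following 15 min substrate incubation, room temp.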
Pf growth 96h: P. falciparum growth inhibition at 96 hour, primary screen for plastid delayed-death inhibitors; AID 504834; 320,000 tested, 6.9% active; P. falciparum luciferase reporter growth, 96 h; Potency, µM (doses to about 28.7 µM), for the others: at the top dose activity change, negative = inhibition, most hits filed as inhibitors; note: potency is the fitted concentration of half-maximal effect; % is set by controls: 0 for no effect and ±100 for the full control effect
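Erythrocytes infected with luciferase-expressing P. falciparum were dispensed at 2% hematocrit and 0.05% parasitemia (final), then incubated with compounds 96 hours at 37 C in 5% CO2. Luminescence after detection reagent addition reported growth.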
HCMV antiviral: human cytomegalovirus inhibition. HFF cells, HCMV-luciferase reporter, 72 h; stronger effect = lower value. AID 1259415. activity change, negative = inhibition, % at 57.5 µM. 410,000 tested, 4.5% active; in the data active = activity change below about -60%; inconclusive = no clear call, values can overlap the other calls; inactive = above about -39%; note: % is set by controls: 0 for no effect and ±100 for the full control effect
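Two compound doses tested in HFFs infected with HCMV-luciferase, MOI 1 PFU/cell, 72 h at 37C. Lysate luminescence read with OneGlo; data normalized against buffer-only and 10uM Salinomycin inhibitor controls.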
SARS PLpro yeast: inhibitors of SARS-CoV papain-like protease in yeast. AID 485353. S. cerevisiae expressing SARS-CoV PLpro, growth rescue. 330,000 tested, 0.19% active. Potency, µM (series often up to 32.9 µM), without a hit: at the top dose activity, positive = growth rescue, usual class: activators; calls by dose curve; note: potency is the fitted concentration of half-maximal effect; 0% is about no effect; nearly all actives have a fitted effect of over 55% in size
Pf growth 48h: inhibits P. falciparum growth in the first generation, 48 h | Potency, µM (series often up to 28.7 µM), for the others: at the top dose activity change, negative = inhibition, usual class: inhibitors | AID 504832 | 310,000 tested, 5.9% active | P. falciparum luciferase growth in erythrocytes, 48 h; note: potency is the fitted concentration of half-maximal effect; % is set by controls: 0 for no effect and ±100 for the full control effect
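Parasite viability was followed by luminescence of a genomically integrated firefly luciferase. Cultures held 0.1% parasitemia at 2% hematocrit (final), incubated under 5% CO2 at 37 C.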
Active calls of the source: *; ? = inconclusive; / = no result shown. Unless noted, calls come from the whole dose curve; as a rule, active = well fitted curve in the direction sought with a large enough effect; inconclusive = small, poorly fitted or top-dose-only effect, or another doubt; inactive = no such curve, though single readings can be large; an effect the other way counts as inactive or inconclusive.

SMILES	Sm TGR inh	HCV inh	Pf growth 96h	HCMV antiviral	SARS PLpro yeast	Pf growth 48h
O=C(c1ccco1)N1CCN(C(=O)c2cc3ccccc3oc2=O)CC1	-22.0%	-0.1%	-14.6%	18.4	2.6%	10.3%
COc1ccc([N+](=O)[O-])cc1/C=N/Nc1nc(N2CCCCC2)nc(N2CCCCC2)n1	3.6%	20µM*	11.4%	-37.3	2.2%	?
Cc1ccc(NC(=O)c2c(C)oc3ccc(O)c(CN4CCN(Cc5ccccc5)CC4)c23)cc1	47.9%	/	/	-21.1	/	/
COc1ccc(C(CNC(=O)c2cccc(S(=O)(=O)N3CCCCC3)c2)N2CCCC2)cc1 (configuration not stated)	-6.2%	?	10.4µM*	-27.0	-0.3%	?
N#C/C(=C\c1ccc(OCC(N)=O)cc1)S(=O)(=O)c1ccccc1	12.3%	-1.1%	22.7%	10.5	0.4%	10.0%
O=c1c2sc3nc(N4CCOCC4)c4c(c3c2ncn1-c1ccccc1)CCCC4	5.3%	10µM*	31.2%	-63.7*	1.6%	?
O=C1c2ccccc2C(Nc2ccc3c(c2)OCO3)N1Cc1ccc2c(c1)OCO2 (configuration not stated)	-31.1%	?	3.29µM*	-25.0	-27.1%	9.28µM*
CSc1ncc(C(=O)Nc2cc(C)cc(C)c2)c(-c2ccccc2)n1	-6.6%	/	/	-3.9	/	/
CCCCN(C(=O)c1cc(-c2ccco2)nc2ccccc12)c1c(N)n(CCCC)c(=O)[nH]c1=O	3.55µM*	-1.8%	?	-17.0	-2.8%	?
C#CCN(C(=O)c1ccc(OC2CCN(Cc3ccccn3)CC2)cc1)C1CCCCC1	-20.2%	-18.6%	19.4%	-18.3	0.7%	?
Cc1ccc(C(=O)Nc2ncc(Cc3ccc(SC(F)F)cc3)s2)cc1	-10.9%	10µM*	17.1%	-63.4*	17.6%	16.8%
Cc1ccc(C(=O)N2CCC(C(=O)c3ccc(Cl)cc3)CC2)cc1	-2.4%	?	?	-25.2	-5.3%	24.7%
CCc1ccc(-c2nc(CS(=O)CC(=O)NCCN3CCCCCC3)c(C)o2)cc1 (configuration not stated)	?	?	-4.8%	?	-0.3%	12.7%
Cc1ccc(NC(=O)N2CC=C(c3c[nH]c4ccccc34)CC2)cc1Cl	0.8%	/	/	-66.0*	/	/
COC(=O)c1cc(OC)c(OC)cc1NC(=O)c1ccc(C)cc1	-9.0%	?	-20.8%	-28.0	8.4%	/
O=C(Nc1ccc(Cl)c(Cl)c1)Nc1nnc(CSc2ccccc2)s1	7.5%	?	31.1%	-99.4*	-1.7%	4.65µM*
COc1cc(OC)cc(C(=O)NCCOc2ccccc2)c1	-22.9%	-21.5%	34.9%	65.0	-10.3%	/
Cc1cc(C)n(CC(=O)NNC(=O)CCCOc2ccc(Cl)cc2C)n1	5.3%	-12.8%	2.8%	-61.2*	-1.3%	60.6%
COc1cc2c(c3ccccc13)CCCC2=O	/	?	/	-26.5	/	/
CCOC(=O)C1CCN(c2ncnc3c2oc2ccccc23)CC1	-0.5%	-25.0%	11.7µM*	41.1	-2.7%	14.1%
c1ccc(Oc2cnc3ccccc3n2)cc1	-18.9%	2.1%	3.4%	-28.0	2.3%	10.1%
OC(CNCc1ccccc1)(c1ccc(F)cc1)c1ccc(F)cc1	1.2%	-2.8%	2.08µM*	-4.5	0.6%	4.65µM*
CC(C)CCNC(=O)c1ccccc1NC(=O)C1=CSCCO1	2.8%	-2.1%	0.6%	-11.0	-2.5%	3.4%
CCOc1ccc(C2=Nn3c(nnc3-c3ccc(OC)cc3)SC2)cc1	-6.8%	?	?	22.1	-3.6%	14.7µM*
COc1cc(/C=C/c2ccc3cccc(O)c3n2)c(Br)cc1O	-10.4%	/	21.0%	-98.3*	-9.3%	?
SMILES	Sm TGR inh	HCV inh	Pf growth 96h	HCMV antiviral	SARS PLpro yeast	Pf growth 48h
O=C(NCc1ccco1)c1ccc(Cn2c(=O)c3ccccc3n(Cc3ccc(Cl)cc3)c2=O)cc1	5.5%	11.2µM*	-30.4%	-14.5	-2.7%	11.7µM*
O=C(NCc1ccccc1Cl)c1ccc2c(c1)N(Cc1ccccc1)C(=O)CS2	8.2%	/	/	-65.1*	/	/
O=C(NC(=S)Nc1ccc(N2CCOCC2)cc1)c1cccc(Cl)c1	22.4µM*	25.1µM*	214.7%	19.9	-15.0%	57.0%
COc1ccc(N=C2S/C(=C\c3cc(C)n(C)c3C)C(=O)N2C)cc1	50.1µM*	11.2µM*	9.28µM*	-8.4	-5.4%	?
Cc1ccc2nc(Nc3ccc(C)c(C)c3)c3nncn3c2c1	-7.2%	22.4µM*	1.5%	1.4	0.1%	?
CN(C)c1ccc(CNC(=O)CN2C(=O)C3CCCCN3c3ccc(C(=O)N4CCCC4)cc32)cc1 (configuration not stated)	-29.0%	/	/	3.6	/	/
COc1ccc(OC(=O)N2CCOCC2)cc1	15.0%	3.5%	-15.1%	64.6	-6.7%	26.8%
CCN(CC)C(=O)C1=C(C)N(Cc2ccc(OC)cc2)C(=O)C(CC(=O)NC2CCCCC2)C1 (configuration not stated)	/	/	/	-5.5	/	/
CCn1cnc2sc(C(=O)Oc3cccc(C)c3)c(C)c2c1=O	-0.3%	1.41µM*	?	-9.9	-9.1%	145.6%
CCOC(=O)CSc1nc2ccccc2n2c(C)nnc12	-22.3%	?	24.3%	12.7	0.3%	-12.9%
COc1ccc(-c2cc(C(F)F)n3ncc(C(=O)n4ccnc4C)c3n2)cc1	89.1µM*	-5.0%	-27.5%	145.5	11.6%	-8.4%
Cc1cc(Cl)c2ccccc2n1	-1.1%	12.9%	-7.7%	-6.8	13.7%	-0.1%
CC(C)(C)c1cc(C2=CSC3=NCCN23)cc(C(C)(C)C)c1O	-9.0%	5.62µM*	4.65µM*	/	-2.5%	?
Nc1cc(OCC(F)(F)F)cc([N+](=O)[O-])c1	-2.8%	2.6%	19.3%	-9.6	-12.1%	23.1%
CC1(C)C2CCC1(C)C(OCCNCCOC(=O)Nc1ccccc1)C2 (configuration not stated)	7.2%	2.1%	-15.1%	0.0	-1.3%	?
CC1CCCN(S(=O)(=O)c2ccc(NC(=O)c3cccc(-n4cnnn4)c3)cc2)C1 (configuration not stated)	6.0%	?	11.5%	?	-1.3%	11.7µM*
COc1ccc(S(=O)(=O)NC(C(=O)OCC(=O)Nc2ccc(N3CCOCC3)cc2)C(C)C)cc1 (configuration not stated)	/	11.7%	/	-1.3	/	/
COc1cccc(NC(=O)CSc2nc(=O)n(Cc3ccncc3)c3c2CCC3)c1	-6.6%	/	/	-13.5	/	/
COc1ccc(CN2C(=O)CN(S(C)(=O)=O)CC2(C)C(=O)NCc2ccccc2)cc1OC (configuration not stated)	/	/	/	9.4	/	/

Screens: PubChem, National Center for Advancing Translational Sciences (NCATS)
